Among the data in PubChem BioAssay (NCI) are growth inhibition values, retold here.

Structures are written as SMILES. This is part of a sample that, as a whole, favours compounds with a hit. Of some 79,000 tested, about 15% had one in any assay. Unmarked numbers belong to inactive results. Activity calls are given as the source filed them. Cut-off read from the data, not from the text of the source: active = growth inhibition above about 70%; inactive = the rest.

Test [1] can be described thus: NCI Yeast Anticancer Drug Screen. Data for the rad50 strain (AID 155).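 Note: 0% = growth of vehicle-only cultures of the same strain.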 As to conditions: S. cerevisiae rad50 strain growth inhibition, active compounds read high. The gist of the method: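 Growth of the mutant yeast was measured after compound exposure and referenced to vehicle-treated cultures.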
Test [2] in a line: NCI Yeast Anticancer Drug Screen. Data for the mec2-1 strain (AID 157). The following applies: S. cerevisiae mec2-1 strain, active compounds read high. The gist of the method: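 Mutant yeast (mec2-1) grown with compound; growth inhibition relative to vehicle control reported.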
Test [3] is described as follows: NCI Yeast Anticancer Drug Screen. Data for the sgs1 mgt1 strain (AID 161).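 Note: 0% = growth of cultures given vehicle only.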 As to conditions: S. cerevisiae sgs1 mgt1 strain, active compounds read high. The gist of the method:
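Percent growth inhibition was derived by comparing compound-exposed mutant yeast with vehicle-exposed cultures. The strain carries alterations in DNA damage repair.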

Test [4] can be described thus: NCI Yeast Anticancer Drug Screen. Data for the cln2 rad14 strain (AID 165).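 Note: 0% = growth equal to vehicle treated cultures.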 As to conditions: S. cerevisiae cln2 rad14 strain, active compounds read high. The gist of the method: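 Readout is yeast growth inhibition versus vehicle-treated controls, using a strain with cln2 and rad14 alterations exposed to compound.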
Test [5] can be described thus: NCI Yeast Anticancer Drug Screen. Data for the bub3 strain (AID 167). As to conditions: S. cerevisiae bub3 mutant strain, active compounds read high. The gist of the method:
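Whole-cell yeast assay. The mutant strain was incubated with compounds, and growth inhibition was determined by comparison with vehicle-treated cells.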

The nature of test [6]: NCI Yeast Anticancer Drug Screen. Data for the mlh1 rad18 strain (AID 175). As to conditions: S. cerevisiae mlh1 rad18 strain growth inhibition, active compounds read high. The gist of the method:
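Genetically defined yeast (DNA repair-deficient) exposed to compounds; growth inhibition determined relative to vehicle.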

Setting [7] is: at 5.0 µM (retest, dose inferred, filed as 0.5).
[8] abbreviates: at 50.0 µM (retest, dose inferred, filed as 5.0).

For `Cn1ncc2c(Nc3cccc(Cl)c3)nc(Nc3cccc(Cl)c3)nc21`, the growth inhibition in test [1] (setting [7]) was 47%; in test [1] (setting [8]), 97% (active); in test [1] (at 50.0 µM) it was 96% (active); in test [2] (setting [7]), 18%; in test [2] (setting [8]), 98% (active); in test [2] (at 50.0 µM) it was 94.2% (active). The growth inhibition in test [3] (setting [7]) is 27%; in test [3] (setting [8]), 98% (active); in test [3] (at 50.0 µM), 96.2% (active); in test [4] (setting [7]) it was 11%; in test [4] (setting [8]) it was 97% (active); in test [4] (at 50.0 µM), 95.4% (active). The growth inhibition in test [5] (setting [7]) is -7%; in test [5] (setting [8]) it was 98% (active); in test [5] (at 50.0 µM), 94.2% (active); in test [6] (setting [7]) it was 32%; in test [6] (setting [8]), 97% (active); in test [6] (at 50.0 µM), 95.7% (active).
For `Cc1ccc2c(c1)-c1cc(C)ccc1C2(O)c1ccccc1`, the growth inhibition is 3% in test [1] (setting [7]); 83% (active) in test [1] (setting [8]); 99% (active) in test [1] (at 50.0 µM); 14% in test [2] (setting [7]); 66% in test [2] (setting [8]); 97.9% (active) in test [2] (at 50.0 µM). The growth inhibition is 6% in test [3] (setting [7]); 89% (active) in test [3] (setting [8]); 93.7% (active) in test [3] (at 50.0 µM); -7% in test [4] (setting [7]); 79% (active) in test [4] (setting [8]); 97.2% (active) in test [4] (at 50.0 µM). In addition, the growth inhibition was 3% in test [5] (setting [7]); 95% (active) in test [5] (setting [8]); 96.7% (active) in test [5] (at 50.0 µM); -6% in test [6] (setting [7]); 95% (active) in test [6] (setting [8]); 99.2% (active) in test [6] (at 50.0 µM).
As to `Cc1ccccc1C(=N)c1ccccc1Cc1cccc2ccccc12`, the growth inhibition in test [1] (setting [7]) was 9%; in test [1] (setting [8]), 93% (active); in test [1] (at 50.0 µM) it was 92.5% (active); in test [2] (setting [7]) it was -10%; in test [2] (setting [8]), 91% (active); in test [2] (at 50.0 µM) it was 88.5% (active). Moreover, the growth inhibition is -1% in test [3] (setting [7]); 92% (active) in test [3] (setting [8]); 93.2% (active) in test [3] (at 50.0 µM); -11% in test [4] (setting [7]); 87% (active) in test [4] (setting [8]); 78.9% (active) in test [4] (at 50.0 µM). Besides, the growth inhibition in test [5] (setting [7]) is -9%; in test [5] (setting [8]), 93% (active); in test [5] (at 50.0 µM) it was 88.4% (active); in test [6] (setting [7]), 0%; in test [6] (setting [8]), 91% (active); in test [6] (at 50.0 µM) it was 91.2% (active).
`CN(/N=C\c1cccc([N+](=O)[O-])c1)C(c1cccc([N+](=O)[O-])c1)N(C)/N=C/c1cccc([N+](=O)[O-])c1` (configuration not stated): the growth inhibition is -1% in test [1] (setting [7]); 34% in test [1] (setting [8]); 43% in test [1] (at 50.0 µM); -1% in test [2] (setting [7]); 45% in test [2] (setting [8]); 48.4% in test [2] (at 50.0 µM). The growth inhibition is 2% in test [3] (setting [7]); 74% (active) in test [3] (setting [8]); 68.5% in test [3] (at 50.0 µM); 0% in test [4] (setting [7]); 17% in test [4] (setting [8]); 8.75% in test [4] (at 50.0 µM). In addition, the growth inhibition in test [5] (setting [7]) was -7%; in test [5] (setting [8]), 16%; in test [5] (at 50.0 µM), 16.5%; in test [6] (setting [7]), 0%; in test [6] (setting [8]) it was 40%; in test [6] (at 50.0 µM) it was 40.6%.
Turning to `Cn1c(=O)c2c(nc(CCCCCCCc3nc4c(c(=O)n(C)c(=O)n4C)n3C)n2C)n(C)c1=O`, the growth inhibition in test [1] (setting [7]) is 4%; in test [1] (setting [8]), 5%; in test [1] (at 50.0 µM), 48.9%; in test [2] (setting [7]) it was 1%; in test [2] (setting [8]) it was 18%; in test [2] (at 50.0 µM), 23.3%. In addition, the growth inhibition in test [3] (setting [7]) is 2%; in test [3] (setting [8]) it was 10%; in test [3] (at 50.0 µM), 42%; in test [4] (setting [7]) it was 2%; in test [4] (setting [8]), 10%; in test [4] (at 50.0 µM) it was 60.2%. Moreover, the growth inhibition was 7% in test [5] (setting [7]); 4% in test [5] (setting [8]); 16.7% in test [5] (at 50.0 µM); -2% in test [6] (setting [7]); 9% in test [6] (setting [8]); 35.8% in test [6] (at 50.0 µM).
As for `CCCCCC(/C=N/NC(N)=S)C(O)(C(F)(F)F)C(F)(F)F` (configuration not stated), the growth inhibition is -21% in test [1] (setting [7]); 51% in test [1] (setting [8]); 77.6% (active) in test [1] (at 50.0 µM); -17% in test [2] (setting [7]); 47% in test [2] (setting [8]); 62.4% in test [2] (at 50.0 µM). Also, the growth inhibition in test [3] (setting [7]) was -7%; in test [3] (setting [8]), 28%; in test [3] (at 50.0 µM), 73% (active); in test [4] (setting [7]), -11%; in test [4] (setting [8]), 77% (active); in test [4] (at 50.0 µM) it was 61%. The growth inhibition is -11% in test [5] (setting [7]); 77% (active) in test [5] (setting [8]); 35% in test [5] (at 50.0 µM); -27% in test [6] (setting [7]); 78% (active) in test [6] (setting [8]); 67.9% in test [6] (at 50.0 µM).
Consider `O=C1C=C(OCC=C(C(F)(F)F)C(F)(F)F)C(=O)c2ccccc21`, for which the growth inhibition in test [1] (setting [7]) is -6%; in test [1] (setting [8]) it was 18%; in test [1] (at 50.0 µM), 55.1%; in test [2] (setting [7]), 27%; in test [2] (setting [8]), 68%; in test [2] (at 50.0 µM), 64.8%. The growth inhibition in test [3] (setting [7]) was 24%; in test [3] (setting [8]), 74% (active); in test [3] (at 50.0 µM), 66.9%; in test [4] (setting [7]), -1%; in test [4] (setting [8]), 25%; in test [4] (at 50.0 µM), 49.4%. Further, the growth inhibition was 1% in test [5] (setting [7]); 52% in test [5] (setting [8]); 67.2% in test [5] (at 50.0 µM); 45% in test [6] (setting [7]); 67% in test [6] (setting [8]); 80.3% (active) in test [6] (at 50.0 µM).
On to `Cc1[nH]c2ccccc2c1C(C)CC(O)c1ccccc1` (configuration not stated), for which the growth inhibition in test [1] (setting [7]) is 5%; in test [1] (setting [8]) it was 68%; in test [1] (at 50.0 µM), 95% (active); in test [2] (setting [7]) it was -4%; in test [2] (setting [8]) it was 73% (active); in test [2] (at 50.0 µM) it was 85.5% (active). The growth inhibition in test [3] (setting [7]) was 2%; in test [3] (setting [8]), 62%; in test [3] (at 50.0 µM), 90.2% (active); in test [4] (setting [7]), 11%; in test [4] (setting [8]), 29%; in test [4] (at 50.0 µM), 95.8% (active). The growth inhibition is 3% in test [5] (setting [7]); 67% in test [5] (setting [8]); 88.7% (active) in test [5] (at 50.0 µM); 8% in test [6] (setting [7]); 88% (active) in test [6] (setting [8]); 95.2% (active) in test [6] (at 50.0 µM).
Consider `N#C/C(=C\c1cccnc1)c1csc2ccccc12`, for which the growth inhibition in test [1] (setting [7]) was 2%; in test [1] (setting [8]), 86% (active); in test [1] (at 50.0 µM), 95.3% (active); in test [2] (setting [7]), 8%; in test [2] (setting [8]), 91% (active); in test [2] (at 50.0 µM), 88.8% (active). Also, the growth inhibition in test [3] (setting [7]) was 2%; in test [3] (setting [8]), 85% (active); in test [3] (at 50.0 µM), 75.2% (active); in test [4] (setting [7]), 1%; in test [4] (setting [8]), 83% (active); in test [4] (at 50.0 µM), 73% (active). For the same compound, the growth inhibition is 1% in test [5] (setting [7]); 83% (active) in test [5] (setting [8]); 94.2% (active) in test [5] (at 50.0 µM); -5% in test [6] (setting [7]); 88% (active) in test [6] (setting [8]); 94.4% (active) in test [6] (at 50.0 µM).
